In the library only some 4.1% were active in any assay of this set; here they are far more common.
Sm TGR inh: inhibitors of Schistosoma mansoni thioredoxin glutathione reductase | Q962Y6 | purified TGR, DTNB reduction, TNB absorbance 405 nm | Potency, µM (series often up to 114 µM), for inactives: top-dose activity change, negative = inhibition, usual class: inhibitors | 360,000 compounds, 3% hits; note: nearly all actives have a fitted effect of over 60% in size
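TGR 20 nM + NADPH 100 uM (dispensed conc.), cpd preinc 15 min RT; start with NADPH (500 uM addition) then DTNB (15 mM addition). Kinetic TNB absorbance, 405 nm filter. Four-parameter Hill fit across titration.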
AmpC detergent: AmpC beta-lactamase inhibition with detergent present | 370,000 compounds, 0.041% hits | Potency, µM (highest dose often 114 µM), for the others: at the top dose activity change, negative = inhibition, most hits filed as inhibitors | P00811 | AmpC hydrolysis of nitrocefin, absorbance 480 nm, 0.01% Triton | AID 485294;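 note: 0% = no-compound wells and -100% = no-enzyme wells; nearly all actives have a fitted effect of over 25% in size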
Target sequence (P00811 whole entry, looked up): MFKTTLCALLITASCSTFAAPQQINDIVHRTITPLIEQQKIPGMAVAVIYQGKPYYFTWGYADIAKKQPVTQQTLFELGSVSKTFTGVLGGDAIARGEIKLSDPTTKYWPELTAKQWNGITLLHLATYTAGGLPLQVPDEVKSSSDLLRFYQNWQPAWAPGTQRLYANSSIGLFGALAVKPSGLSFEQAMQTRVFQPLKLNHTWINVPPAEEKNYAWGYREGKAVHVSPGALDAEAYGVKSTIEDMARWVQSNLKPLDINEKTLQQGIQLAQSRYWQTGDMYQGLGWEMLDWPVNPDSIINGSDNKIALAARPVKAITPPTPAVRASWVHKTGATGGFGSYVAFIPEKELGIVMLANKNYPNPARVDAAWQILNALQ
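20 mM phosphate pH 7.0 + 0.01% (detergent screen) or 0.0001% Triton X-100; 5.3 nM AmpC reagent; cpd preinc 15 min RT; nitrocefin (800 uM stock) to start; A480 q20 s × 4 min; Activity was normalised to no-enzyme and no-compound control wells.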
AmpC inh no detg: AmpC beta-lactamase inhibition without detergent | 330,000 compounds, 0.52% hits | AmpC nitrocefin hydrolysis, absorbance 480 nm, 0.0001% Triton | Potency, µM (top dose mostly 57.1 µM), without a hit: at the highest dose activity change, negative = inhibition, usual class: inhibitors | AID 485341;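 note: plate controls were no compound for no effect and no enzyme for full effect; nearly all actives have a fitted effect of over 20% in size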
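AmpC (5.3 nM in the dispensed reagent) in 20 mM phosphate pH 7.0 with 0.01% (detergent screen) or 0.0001% Triton X-100 was preincubated with compounds for 15 min at room temperature. Nitrocefin was then added from an 800 uM solution, and hydrolysis was followed at 480 nm.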
FMDV inh: blocks foot and mouth disease virus; FMDV antiviral cell-based qHTS; Potency, µM (highest dose often 57.9 µM), for the others: at the top dose activity change, negative = inhibition, most hits filed as inhibitors; 410,000 compounds, 1.2% hits; AID 1159524; calls by dose curve; tested in HEK293T cells; note: read-out not given here; nearly all actives have a fitted effect of over 45% in size
AMA1-RON2 inh: inhibitors of Plasmodium falciparum AMA1-RON2 interaction; 360,000 compounds, 0.2% hits; AlphaScreen AMA1-biotinylated RON2 peptide binding; AID 720542; Potency, µM (titrated, usually from 58.2 µM), inactives show at the top dose activity change, negative = inhibition, actives largely listed as inhibitors;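 note: 0% = vehicle wells and -100% = peptide control; nearly all actives have a fitted effect of over 45% in size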
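AMA1 (3D7) with his tag at 25 nM final met compounds first, then biotinylated RON2 peptide at 25 nM; detection used donor plus acceptor beads, 10 µg/mL apiece, read by AlphaScreen after 30 min at room temperature.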
Starred values were filed as active, the others as inactive; ? = inconclusive; . = not tested or not shown; ! = repeats disagree. Unless noted, calls come from the whole dose curve; as a rule, active = well fitted curve in the direction sought with a large enough effect; inconclusive = small, poorly fitted or top-dose-only effect, or another doubt; inactive = no such curve, though single readings can be large; an effect the other way counts as inactive or inconclusive. Unless noted, % is set by controls: 0 for no effect and ±100 for the full control effect; potency is the fitted concentration of half-maximal effect.

SMILES	Sm TGR inh	AmpC detergent	AmpC inh no detg	FMDV inh	AMA1-RON2 inh
O=C1/C(=C\c2ccco2)CCC/C1=C\c1ccco1	1.4µM*	-15%	-26%	10%	?
C=CCNC(=S)Nc1ccc(C)c(S(=O)(=O)N2CCCCC2)c1	35µM*	-1%	-25%	12%	0%
Cn1c(=O)n(C)c2cc(N3CCOCC3)c(NS(=O)(=O)c3cccc(C#N)c3)cc21	-5%	8%	.	9%	.
O=C1c2cccnc2C(Nc2ccccc2Br)N1Cc1ccco1 (stereo not drawn)	22µM*	-3%	2%	-11%	-15%
Cc1ccc(NCc2ccc(O)c3ncccc23)cc1C	-2%	-1%	-14%	-9%	29%
OCCc1ccc(-c2ccc(Cl)cc2)o1	45µM*	-6%	-18%	31%	2%
O=C(c1cc2nc(-c3ccco3)cc(C(F)(F)F)n2n1)N1CCN(c2ccc(F)cc2)CC1	-24%	1%	57%	.	-11%
O=C(O)c1nn(-c2ccccc2-c2n[nH]c(=O)[nH]c2=O)c(=O)[nH]c1=O	11µM*	-10%	-1%	.	.
CCCS(=O)(=O)c1c(S(=O)(=O)CCC)c2c(N)cccn2c1C(=O)OC	.	-7%	-23%	-9%	22%
O=C1NC(=O)N(c2ccccc2)C(=O)/C1=C\C=C\c1ccccc1	14µM*	-3%	-54%	13µM*	3%
O=C1C(NS(=O)(=O)c2cccs2)=C(N2CCN(Cc3ccccc3)CC2)C(=O)c2ccccc21	-30%	-4%	-25%	0%	28µM*
CCN1CCN(Cc2ccc(NC(=O)c3cc(NC(=O)c4cc5cccc(OC)c5o4)cc(OC)c3)cc2C(F)(F)F)CC1	23%	6%	111%	40µM*!	-30%
Cc1ccc(NC(=O)CN2C(=O)C(C)(C)c3ccccc32)cc1	-7%	4%	.	-11%	.
Cc1cc(C)c(C(=O)CSc2nc3ccccc3c(=O)[nH]2)cc1C	-6%	?	18µM*	-9%	-1%
CCCC(=O)NC(=S)Nc1ccccc1C(=O)OC	-32%	-14%	-25%	-17%	9%
Cc1cc(C)n(-c2nc3ccccc3nc2Nc2ccc(Cl)c(Cl)c2)n1	8%	10%	.	-3%	.
Cc1c(/C(O)=C2/C(=O)C(=O)N(Cc3cccnc3)C2c2cccs2)cnn1-c1ccccc1 (stereo not drawn)	-7%	0%	-18%	-10%	11%
Cc1cccc(OCC(=O)Nc2nnc(-c3ccco3)s2)c1	14µM*	?	-35%	28%	-4%
Cc1cc(-c2ccco2)n2c(nc3ccccc32)c1C#N	50µM*	3%	-25%	?	14%
CC(=O)Nc1ccc(OCC(O)Cn2c3ccccc3c3ccccc32)c(C)c1 (stereo not drawn)	7%	?	122%	22µM*	3%
CSc1ccc(-c2ccc3c(c2)CC(CNC(=O)Cn2nc(C)nc2C)O3)cc1 (stereo not drawn)	.	.	.	-8%	.
COc1cc(-c2cnc3c(NC=O)cc(-c4ccccc4Cl)cn23)cc(OC)c1OC	.	.	.	-23%	-1%
O=c1ccc(-c2ccc(S(=O)(=O)Nc3cccc(Br)c3)o2)n[nH]1	50µM*	2%	-14%	27%	13%
COc1ccc(CN2CCOc3ccc(CN4CCC(O)(c5cccnc5)CC4)cc3C2)cc1OC	.	.	.	-28%	.
COc1cccc(CNC(=O)c2c(OC)cc(=O)n3c2CCN(C(=O)c2ccoc2C)CC3)c1	.	.	.	-4%	.
SMILES	Sm TGR inh	AmpC detergent	AmpC inh no detg	FMDV inh	AMA1-RON2 inh
S=C(Nc1cccc(Cl)c1)NC1CCCCC1	2%	0%	-37%	16%	14%
O=C(NCCC(=O)N1CCN(c2ccc(F)cc2)CC1)c1ccco1	45µM*	?	2%	-2%	4%
CCCc1nnc2n1N=C(c1ccc([N+](=O)[O-])cc1)CS2	-27%	0%	-21%	-15%	-5%
N#Cc1sc2nc(-c3ccccc3)cc(-c3ccco3)c2c1N	40µM*	2%	?	-15%	-28%
CCc1ccc(NC(=O)CSc2nnc(-c3cc4occc4n3C)n2-c2ccccc2C)cc1	3%	17%	.	4%	.
Cc1nnc(SCC2=C(C(=O)O)N3C(=O)C(NC(=O)Cn4nc(C(F)F)c(Cl)c4C)C3SC2)s1 (stereo not drawn)	13µM*	-10%	94%	17%	32%
O=C1CC(N2CCN(c3ccccc3)CC2)C(=O)N1c1cccc(Cl)c1 (stereo not drawn)	?	-13%	41%	5%	-5%
CNC(=S)Nc1cccc(C(=O)O)c1	3.2µM*	-10%	-20%	-3%	4%
CCOC(=O)c1cnc(SCC(=O)Nc2ccc(NC(C)=O)c(OC)c2)nc1N	0%	-11%	-9%	25%	13%
C=CCn1c(SCC(=O)NCCCC)nc2scc(-c3ccco3)c2c1=O	14µM*	?	-23%	-24%	-20%
CCOC(=O)C1=C(C)NC(C)=C(C(=O)OCC)C1c1cccc([N+](=O)[O-])c1	.	.	.	?	-11%
COc1cc(-c2c(C#N)c(N)nc3c2CCCC3)ccc1O	20µM*	?	-19%	?	9%
COc1ccc2c(c1)CCc1cnc(-n3ncc(C(=O)N4CCN(CCO)CC4)c3C3CC3)nc1-2	.	.	.	-9%	.
Cc1ccc(C2C(C#N)=C(N)Oc3c2oc(CO)cc3=O)o1 (stereo not drawn)	40µM*	?	-18%	-5%	-15%
Cc1ccc(C)c(N2CCN(C(=O)Cn3cnc4onc(-c5ccc(F)cc5)c4c3=O)CC2)c1	4%	25%	.	0%	.
O=C(c1ccc(CS(=O)(=O)c2c(Cl)cccc2Cl)o1)N1CCCC1	35µM*	-6%	-2%	-21%	4%
CCOc1ccccc1CNC(=O)CCCN1C(=O)c2cccnc2Oc2ccc(Cl)cc21	1%	1%	.	-9%	.
CC(C)N(C(=S)Nc1cc(S(=O)(=O)N2CCOCC2)ccc1Cl)c1ccccc1	-25%	-11%	-11%	-2%	-11%
CCOC(=O)c1ccccc1NC(=O)C1CCN(c2ncnc3sc(C)c(C)c23)CC1	-4%	?	-34%	?	-16%
O=C1OC(/C(=C\Nc2ccc(F)cc2F)[N+](=O)[O-])c2ccccc21 (stereo not drawn)	11µM*	2%	-26%	-21%	11%
Cc1c(C(=O)Nc2cccc(C(F)(F)F)c2)sc2nc3n(c(=O)c12)CCCC3	-36%	-2%	.	18µM*	.
CCCn1nc(NC(=O)C2CCCO2)c2cc3cc(C)ccc3nc21 (stereo not drawn)	2%	5%	44%	29%	1.1µM*
Nc1c(NCCN2CCCCC2)c2ccccc2oc1=O	28µM*	0%	-7%	9%	58%
Cc1cc(C(F)F)nn1CC(=O)NC1CCCC1	6%	-1%	-12%	-6%	0%
Cc1ccc(N2C(=O)NC(=O)/C(=C\c3cnc(-c4ccccc4)nc3)C2=O)cc1	1.6µM*	-10%	-24%	-3%	-4%
CCOC(=O)C1(Cc2cccc(OC)c2)CCCN(C(=O)c2ccc(OC)o2)C1 (stereo not drawn)	50µM*	6%	69%	67%	-9%
COC(=O)C(CC(=O)c1ccc(C)cc1)n1cccn1 (stereo not drawn)	?	-5%	-3%	9%	2%
CSc1ccc(CNc2ncc(-c3ccccc3)n2C)cc1	4%	5%	.	?	.

Screens (PubChem)
